Test results: PubChem BioAssay
A number with no mark means an inactive call. For some of these results: Measured potencies and affinities stand elsewhere. Calls of active or inactive are those of the source. Unless noted, how the calls were made is not given here.

What was measured:
[1] = antimalarial activity against Dd2 strain (AID 2302;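 active means growth inhibition above 50% at the single 2 µM test dose, taken to imply half-maximal potency below 2 µM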;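 further: 0% = DMSO untreated growth and 100% = chloroquine plus artemisinin killed control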); details: P. falciparum Dd2 in RBCs, LDH growth readout, 72 h; at 2 µM; active compounds read high
[2] = human hepatoma cell viability loss – ATP luminescence, cytotoxicity control for P. falciparum antimalarial project, primary screen (AID 2303;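 active means inhibition above 50%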;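 further: 0% = DMSO wells and 100% = digitonin-killed cells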); details: HepG2 viability, 24-48 h, at 10 µM, active compounds read high
[3] = target: L-lactate dehydrogenase (Plasmodium falciparum (isolate CDC / Honduras)) (UniProt Q27743); experiment: PfLDH activity inhibition – cell lysate, 3D7 strain, counter-screen for P. falciparum growth inhibition project (AID 2304);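 further: 0% = vehicle and 100% = reference inhibitor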; details: P. falciparum 3D7 crude extract, LDH APAD/NBT absorbance; at 2 µM; active compounds read high
L-lactate dehydrogenase (Plasmodium falciparum (isolate CDC / Honduras)), sequence (Q27743 whole entry, looked up): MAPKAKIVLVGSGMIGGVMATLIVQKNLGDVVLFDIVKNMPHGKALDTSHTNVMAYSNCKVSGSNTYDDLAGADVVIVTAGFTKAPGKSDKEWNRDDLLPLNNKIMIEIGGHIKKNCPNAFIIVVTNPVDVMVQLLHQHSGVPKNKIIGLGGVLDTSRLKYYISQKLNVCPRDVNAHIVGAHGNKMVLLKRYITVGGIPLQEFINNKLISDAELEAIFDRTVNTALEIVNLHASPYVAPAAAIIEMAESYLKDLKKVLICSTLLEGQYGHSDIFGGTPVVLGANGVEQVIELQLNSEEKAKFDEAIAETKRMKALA

[4] = inhibition of 3D7 malaria parasite growth – strain 3D7 (AID 2306);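 further: 0% = DMSO wells and 100% = chloroquine plus artemisinin control wells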; details: P. falciparum 3D7 erythrocytic growth, LDH absorbance, 72 h; at 2 µM; active compounds read high
[5] = target: Calcium-dependent protein kinase 1 (Plasmodium falciparum (isolate 3D7)) (UniProt P62344); experiment: PfCDPK1 kinase inhibitors, biochemical, TCAMS library (AID 1159585; cut-off not given, nearly all actives have IC50 up to about 0.98 µM;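 further: inhibitors leave more ATP so luminescence rises with inhibition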); details: recombinant PfCDPK1, Kinase-Glo ATP depletion luminescence
Calcium-dependent protein kinase 1 (Plasmodium falciparum (isolate 3D7)), sequence (P62344 whole entry, looked up): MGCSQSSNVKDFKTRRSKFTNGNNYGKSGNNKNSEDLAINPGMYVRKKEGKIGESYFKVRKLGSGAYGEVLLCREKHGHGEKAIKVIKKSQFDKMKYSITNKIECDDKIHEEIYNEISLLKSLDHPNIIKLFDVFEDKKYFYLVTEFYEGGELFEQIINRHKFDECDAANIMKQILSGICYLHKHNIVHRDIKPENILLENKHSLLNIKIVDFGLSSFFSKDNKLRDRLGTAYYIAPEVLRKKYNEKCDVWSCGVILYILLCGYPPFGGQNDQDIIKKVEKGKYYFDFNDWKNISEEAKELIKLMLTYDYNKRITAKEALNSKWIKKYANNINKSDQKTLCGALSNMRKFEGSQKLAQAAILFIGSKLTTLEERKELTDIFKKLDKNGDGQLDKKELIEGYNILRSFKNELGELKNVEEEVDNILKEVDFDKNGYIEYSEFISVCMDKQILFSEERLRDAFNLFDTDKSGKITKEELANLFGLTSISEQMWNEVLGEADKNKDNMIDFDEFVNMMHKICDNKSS

[6] = target: Plasmodium falciparum protein kinase 6 (PK6, PF3D7_1337100) (UniProt Q8IDW1); experiment: PfPK6 kinase inhibitors, biochemical, TCAMS library (AID 1159586); details: recombinant PfPK6, Kinase-Glo ATP depletion luminescence
Plasmodium falciparum protein kinase 6 (PK6, PF3D7_1337100), sequence (Q8IDW1 1-305): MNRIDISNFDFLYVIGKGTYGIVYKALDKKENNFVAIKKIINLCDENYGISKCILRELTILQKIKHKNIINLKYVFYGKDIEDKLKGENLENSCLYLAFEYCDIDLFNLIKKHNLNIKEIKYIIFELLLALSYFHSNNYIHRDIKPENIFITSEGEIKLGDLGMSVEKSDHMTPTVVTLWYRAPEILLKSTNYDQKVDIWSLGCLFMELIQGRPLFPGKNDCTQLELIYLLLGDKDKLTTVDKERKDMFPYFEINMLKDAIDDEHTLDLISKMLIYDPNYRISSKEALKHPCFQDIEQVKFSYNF

[7] = target: Protein kinase 7 (PK7), Plasmodium falciparum 3D7 (PF3D7_0213400) (UniProt Q7YTF7); experiment: inhibition of Plasmodium PK7 catalytic activity – biochemical, TCAMS antimalarial set, Kinase-Glo luminescence (AID 1159587); details: recombinant PfPK7, Kinase-Glo ATP depletion luminescence
Protein kinase 7 (PK7), Plasmodium falciparum 3D7 (PF3D7_0213400), sequence (Q7YTF7 1-343): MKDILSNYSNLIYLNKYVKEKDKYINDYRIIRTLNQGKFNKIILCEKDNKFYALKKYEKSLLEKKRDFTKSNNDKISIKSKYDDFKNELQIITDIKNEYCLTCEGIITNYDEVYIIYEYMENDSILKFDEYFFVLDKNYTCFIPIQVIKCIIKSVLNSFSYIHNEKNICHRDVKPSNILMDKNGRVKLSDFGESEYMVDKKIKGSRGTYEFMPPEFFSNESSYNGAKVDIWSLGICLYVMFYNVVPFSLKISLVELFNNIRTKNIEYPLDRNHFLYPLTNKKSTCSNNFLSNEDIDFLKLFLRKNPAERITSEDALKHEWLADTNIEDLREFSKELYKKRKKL

[8] = target: Calcium-dependent protein kinase 4 (Plasmodium falciparum (isolate 3D7)) (UniProt Q8IBS5); experiment: PfCDPK4 kinase inhibitors, biochemical, TCAMS library (AID 1159588; cut-off not given, nearly all actives have IC50 up to about 0.91 µM); details: recombinant PfCDPK4, Kinase-Glo ATP depletion luminescence
Calcium-dependent protein kinase 4 (Plasmodium falciparum (isolate 3D7)), sequence (Q8IBS5 whole entry, looked up): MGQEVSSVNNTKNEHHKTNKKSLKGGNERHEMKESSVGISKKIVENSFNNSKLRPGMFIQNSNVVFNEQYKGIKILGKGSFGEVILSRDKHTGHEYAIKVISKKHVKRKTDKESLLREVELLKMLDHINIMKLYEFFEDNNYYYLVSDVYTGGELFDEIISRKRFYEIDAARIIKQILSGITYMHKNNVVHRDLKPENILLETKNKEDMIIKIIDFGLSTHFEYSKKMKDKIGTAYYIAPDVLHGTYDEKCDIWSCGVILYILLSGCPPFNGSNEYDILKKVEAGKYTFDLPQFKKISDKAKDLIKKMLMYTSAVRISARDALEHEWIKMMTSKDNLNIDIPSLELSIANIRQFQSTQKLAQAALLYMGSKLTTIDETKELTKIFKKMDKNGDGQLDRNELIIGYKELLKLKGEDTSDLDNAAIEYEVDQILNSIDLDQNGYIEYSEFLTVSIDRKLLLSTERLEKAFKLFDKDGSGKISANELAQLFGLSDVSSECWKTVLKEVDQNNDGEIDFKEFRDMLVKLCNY

Row | Structure (SMILES) | growth inhibition [1] | inhibition [2] | inhibition [3] | growth inhibition [4] | outcome [5] | outcome [6] | outcome [7] | outcome [8]
1 | Cc1c(F)cc(C(=O)NC2CC2)cc1-c1ccc2c(cnn2S(=O)(=O)c2ccc(C#N)cc2)c1 | 92% (active) | 17% | 0% | 97% (active) | inactive | inactive | inactive | inactive
2 | Cc1ccc(C)c(NC(=O)CC2C(=O)N(c3ccccc3)C(=S)N2Cc2ccco2)c1 (stereo not drawn) | 99% (active) | 9% | -1% | 101% (active) | inactive | inactive | inactive | inactive
3 | O=c1cc(NCCCNCc2cccc(SC(F)(F)F)c2)[nH]c2ccccc12 | 94% (active) | -9% | 6% | 100% (active) | inactive | inactive | inactive | inactive
4 | COc1ccc2nccc(NC(=O)N3CCC(NCc4cc5ccccc5[nH]4)CC3)c2n1 | 29% | 27% | -5% | 85% (active) | inactive | inactive | inactive | inactive
5 | CCOC(=O)c1ccc(NCc2ccccn2)cc1 | -2% | -3% | -6% | 99% (active) | inactive | inactive | inactive | inactive
6 | COc1ccccc1N1CCN(CCCCNC(=O)c2ccc(NC(=O)c3cc4ccccc4o3)cc2)CC1 | 2% | 9% | -1% | 84% (active) | inactive | inactive | inactive | inactive
7 | Nc1nccc2ccc(-c3cccc(OCc4ccccc4)c3)cc12 | 81% (active) | 47% | 5% | 101% (active) | inactive | inactive | inactive | inactive
8 | Cc1sc2cc(Cl)cc(Cl)c2c1S(=O)(=O)Nc1ccc2nccc(N3CCNCC3)c2c1 | 99% (active) | 24% | -8% | 100% (active) | inactive | inactive | inactive | inactive
9 | Cc1ccoc1C(=O)Nc1ccc(-c2cccc(-c3nc4c(C)cccc4[nH]3)c2)cc1 | 69% (active) | 15% | -4% | 95% (active) | inactive | inactive | inactive | inactive
10 | CCc1ccc(CN2CCC(C(=O)Nc3ccc(-c4nc5ccccc5[nH]4)cc3)CC2)o1 | 94% (active) | 29% | -4% | 99% (active) | inactive | inactive | inactive | inactive
11 | O=C(Nc1cccc(-c2ccc(-c3nc4ccc(F)cc4[nH]3)s2)c1)c1ccncc1 | 29% | 74% (active) | -8% | 96% (active) | inactive | inactive | inactive | inactive
12 | O=C(Nc1ccc(Cl)c(C(F)(F)F)c1)c1ccc(Cl)c([N+](=O)[O-])c1 | 18% | 20% | -2% | 87% (active) | inactive | inactive | inactive | inactive
13 | CCCCCN1CCCC(CNS(=O)(=O)c2cccc(C(=O)Nc3ccc(C(F)(F)F)cc3)c2)C1 (stereo not drawn) | 2% | 27% | 4% | 96% (active) | inactive | inactive | inactive | inactive
14 | CC(C)(C)c1ccc(-c2csc(NC(=O)CC(c3ccccc3)c3ccccc3)n2)cc1 | 64% (active) | 3% | -6% | 86% (active) | inactive | inactive | inactive | inactive
15 | c1ccc(-c2cccc(-c3ccccn3)n2)nc1 | 99% (active) | 45% | -1% | 98% (active) | inactive | inactive | inactive | inactive
16 | OC(CNCCCc1ccccc1)c1cc(OCc2ccccc2)cc(OCc2ccccc2)c1 (stereo not drawn) | 85% (active) | 8% | 4% | 93% (active) | inactive | inactive | inactive | inactive
17 | COc1ccc2nc(SC(C)C(=O)c3c[nH]c4ccccc34)[nH]c2c1 (stereo not drawn) | 98% (active) | -3% | 0% | 100% (active) | inactive | inactive | inactive | inactive
18 | NC(=O)c1ccsc1NC(=O)CNC(c1ccccc1)c1ccccc1 | 37% | 8% | 3% | 88% (active) | inactive | inactive | inactive | inactive
19 | COCCN1CCC(N(Cc2ccc(-c3ccc(C(F)(F)F)cc3)cc2)C(=O)Cn2c(CCc3cccc(F)c3F)cc(=O)c3c2CCC3)CC1 | 48% | 31% | -5% | 85% (active) | inactive | inactive | inactive | inactive
20 | CC(C(=O)N1CCCC1)N1CCN(S(=O)(=O)c2ccc(C(C)(C)C)cc2)CC1 (stereo not drawn) | 86% (active) | 4% | 0% | 98% (active) | inactive | inactive | inactive | inactive
21 | CS(=O)(=O)c1ccc(-c2cc(C(F)(F)F)nc(N[C@@H]3CCCC[C@H]3OCc3ccccc3)n2)cc1 | 99% (active) | 8% | 5% | 100% (active) | inactive | inactive | inactive | inactive

Row | Structure (SMILES) | growth inhibition [1] | inhibition [2] | inhibition [3] | growth inhibition [4] | outcome [5] | outcome [6] | outcome [7] | outcome [8]
22 | Oc1ccc2c(c1NCC1CCCCC1)CCCC2 | 99% (active) | 11% | 0% | 99% (active) | inactive | inactive | inactive | inactive
23 | CNCc1cccc2[nH]c(-c3csc(Cc4cc(Cl)ccc4OCC(C)C)n3)nc12 | 33% | 9% | -4% | 100% (active) | inactive | inactive | inactive | inactive
24 | CC(C)(C)c1ccc(Cn2c(=N)n(CC(=O)c3ccc(-c4ccccc4)cc3)c3ccccc32)cc1 | 50% (active) | 63% (active) | -5% | 98% (active) | inactive | inactive | inactive | inactive
25 | COc1ccc2ncn(-c3ccc(C(N)=O)c(OCc4ccccc4C(F)(F)F)c3)c2c1 | 100% (active) | 18% | 3% | 98% (active) | inactive | inactive | inactive | inactive
26 | NC(N)=NC(=O)Nc1cc(Cl)c(Cl)c(C(F)(F)F)c1 | 99% (active) | 6% | -5% | 100% (active) | inactive | inactive | inactive | inactive
27 | FC(F)(F)c1ccc(NC(=S)N2CCC(CCN3CCC(c4c[nH]c5ccccc45)CC3)CC2)cc1 | 37% | 44% | 0% | 98% (active) | inactive | inactive | inactive | inactive
28 | O=C(NCCNc1ccnc(NCc2ccc(F)cc2)n1)c1cc2ccccc2s1 | 17% | 6% | -5% | 99% (active) | inactive | inactive | inactive | inactive
29 | Nc1nccc2ccc(-c3ccncc3)cc12 | 95% (active) | 19% | 5% | 96% (active) | inactive | inactive | inactive | inactive
30 | CC(C)C[C@@H](/C=N/NC(N)=O)NC(=O)[C@H](CC(C)C)NC(=O)[C@H](CC(C)C)NC(=O)OCc1ccccc1 | 99% (active) | 41% | -1% | 100% (active) | inactive | inactive | inactive | inactive
31 | CC(=O)Nc1ccc(S(=O)(=O)Nc2ccc(Nc3nc(C)cc(N(C)C)n3)cc2)cc1 | 22% | -2% | -1% | 100% (active) | inactive | inactive | inactive | inactive
32 | CCN1CCN(c2cc(C)c3cc(NC(=O)c4ccc(Br)o4)ccc3n2)CC1 | 13% | -8% | -7% | 98% (active) | inactive | inactive | inactive | inactive
33 | O=C(Nc1ccccc1)N(Cc1cccc(-c2cccc(CNCCc3ccccc3)c2)c1)C1CCN(Cc2ccccc2)CC1 | 87% (active) | 100% (active) | 1% | 100% (active) | inactive | inactive | inactive | inactive
34 | CC(=O)c1ccc(N2CCN(C(=O)Nc3ccc(Cl)cc3)CC2)cc1 | 0% | 4% | 0% | 97% (active) | inactive | inactive | inactive | inactive
35 | O=C(Nc1ccc(I)cc1)Nc1ccc(Cn2ncc(N3CCCNCC3)c(Cl)c2=O)cc1 | 30% | 35% | 0% | 86% (active) | inactive | inactive | inactive | inactive
36 | O=C(NC1CC1)c1ccc(N2CCC(c3ccccc3)CC2)nc1 | 92% (active) | 16% | 1% | 93% (active) | inactive | inactive | inactive | inactive
37 | O=C(/C=C/c1ccc(Cl)c(Cl)c1)NC1CCC(CN2CCC(c3nc4ncccc4[nH]3)CC2)CC1 (stereo not drawn) | 2% | 7% | -1% | 101% (active) | inactive | inactive | inactive | inactive
38 | CC1CCN(CCNC(=O)c2ccc3c(=O)n(Cc4ccc(Cl)cc4)c(=S)[nH]c3c2)CC1 | 75% (active) | 6% | 4% | 101% (active) | inactive | inactive | inactive | inactive
39 | CNC(=O)c1cnc(Nc2ccc(N3CCN(C)CC3)cc2)nc1Nc1ccccc1OC | 84% (active) | 8% | 2% | 100% (active) | inactive | inactive | inactive | inactive
40 | Cc1cccc(C(=O)Nc2ccnc(N3CCC(N(C)Cc4ccc(C#N)cc4)CC3)c2)c1 | 6% | 12% | -4% | 94% (active) | inactive | inactive | inactive | inactive
41 | COc1ccc(NCCCNc2ccnc3ccccc23)cc1 | 17% | 34% | 2% | 88% (active) | inactive | inactive | inactive | inactive
